Test [1] concerns the target 6-phosphogluconate dehydrogenase, decarboxylating (Homo sapiens) (UniProt P52209). The test can be described thus: inhibition of human phosphogluconate dehydrogenase – biochemical, recombinant enzyme, NADPH absorbance, primary screen (AID 1159550). As to conditions: recombinant 6PGD, NADPH absorbance 341 nm; at 10 µM; stronger effect = higher value.
A short description of test [2]: EMT-state selective cytotoxicity in co-culture – imaging, PC-3E GFP, TEM4-18 mCherry, primary screen (AID 1345086;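 active means compounds killing one labelled cell type while sparing the other, by normalised counts and ratio limits, not self-fluorescent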;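 on all read-outs here: cells exposed to compound for 72 h before imaging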;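 on red/green cell ratio (normalised): normalised mesenchymal count divided by normalised epithelial count so high means epithelial killing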). As to conditions: PC-3E GFP / TEM4-18 mCherry co-culture, imaging cell counts, at 1 µM; for red/green cell ratio (normalised): actives lie on both sides, counts scaled to control wells, 1 = unselective.
Test [3] in a line: blockers of polyQ-driven CASP3 activation – cell-based (AID 1583). The conditions noted are these: polyglutamine-induced caspase-3 activation, cell assay; stronger effect = higher value;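 tested at 10 µM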.
Test [4] can be described thus: yeast 75Q aggregation reduction – 75Q-TubU reporter (AID 1593). The conditions noted are these: Yeast 75Q polyglutamine aggregation reporter.
Test [5] in a line: restoration of touch response, mutant HTT neurons – whole organism, C. elegans mechanosensory neurons, N-terminal huntingtin (AID 1599). The conditions noted are these: C. elegans polyQ-huntingtin mechanosensory neurons, stronger effect = higher value.
The nature of test [6]: blockers of cytochrome c efflux from mitochondria – biochemical, purified mitochondria (AID 1603).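 Further: mouse liver mitochondria challenged with calcium chloride; signal normalized to the plate average as 100%.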 The conditions noted are these: stronger effect = lower value.
Test [7] in a line: polyglutamine aggregate formation blockers (AID 1604). As to conditions: polyglutamine-induced protein aggregation inhibition assay; stronger effect = higher value; tested at 2.5 µM.
Test [8] in a line: glutamate transport activators, MN-1 cells, MN-1 cell line (AID 1612).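 Further: tested at 1 µM final; 0% = mean of DMSO vehicle wells on each plate; positive means more glutamate uptake than control and negative means less.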 The conditions noted are these: MN-1 motor neuron cells, stronger effect = higher value.
Test [9] in a line: 75Q-TubH aggregate inhibition, S. cerevisiae, yeast (AID 1616). The conditions noted are these: S. cerevisiae 75Q-TubH polyglutamine aggregation suppression; stronger effect = higher value.
A short description of test [10]: MELAS cybrid and Rieske KO viability enhancers – cell-based, MELAS cybrids, Rieske KO mouse fibroblasts, CellTiter-Glo, primary screen (AID 1508586;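 active means mean z-score across replicates of 1.96 or higher in either the MELAS or the Rieske mutant cell line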;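 further: z relative to plate mean and SD of compound and empty wells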). The conditions noted are these: low glucose. On the technique in general: Cellular ATP, detected with luciferase, serves as a proxy for viable cell number.
Test [11] concerns the target NAD(+) hydrolase SARM1 (Homo sapiens) (UniProt Q6SZW1). As to the kind of experiment: blocking NAD cleavage by SARM1 SAM-TIR – cell lysate, NAD-Glo luminescence (AID 1508614;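 active means compound whose remaining NAD level is above about 45 nM, limit read from the data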). The conditions noted are these: SAM-TIR HEK293T lysate NADase, at 1 µM, stronger effect = higher value.
The target in test [12] is Mitogen-activated protein kinase 7 (Homo sapiens) (UniProt Q13164). The test can be described thus: Gal4-ERK5 driven luciferase induction – cell-based, HTS, primary screen (AID 1508626;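 active means luciferase signal above three times the same-plate solvent-only control wells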;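 further: luciferase driven by Gal4-ERK5 fusion binding five Gal4 sites before minimal TATA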). The conditions noted are these: HeLa Gal4-ERK5 transactivation, 18 h, at 5 µM, stronger effect = higher value.
Test [13] in a line: galactose survival enhancers in mitochondrial complex I cybrids – cell-based, galactose medium, ATP luminescence, primary screen (AID 1645843;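 active means z-score of at least 1.8 in each of two replicates, scored against plate mean and spread of sample wells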;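 further: positive z means more ATP and so rescue of galactose-driven cybrid death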). As to conditions: complex I mutant cybrid cells, 72 h, stronger effect = higher value.
Test [14] is described as follows: GFP-Q80 aggregate reduction, neuronal-like cells, cell-based, NGF-treated PC12, GFPQ80 (AID 1614).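 Further: lower means fewer inclusions and 0 means no inclusions at all.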 As to conditions: PC12 NGF-treated GFP-polyQ80 inclusion reduction.
Test [15] is described as follows: compounds altering circadian rhythm period length – cell-based, LOPAC library, luminescence reporter (AID 2774; call rule not given here;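 further: values are relative to mean of DMSO wells on each plate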). The conditions noted are these: circadian reporter cells, at 7 µM, actives lie on both sides.
Test [16] can be described thus: P. berghei load reduction in hepatocytes – cell-based, HepG2, luciferase luminescence, HepG2 viability, primary screen (AID 624349; in the data active means parasite load remaining mostly below about 12%, no sharp cut-off; inactive means mostly above about 10%;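 further: 100% = mean of DMSO negative control wells on the same plate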). As to conditions: P. berghei liver stage in HepG2, luciferase luminescence, concentration not given here; parasite load remaining: stronger effect = lower value; viability: measured here: HepG2 viability without parasites.
Test [17] relates to Hepatitis C virus NS3 helicase. As to the kind of experiment: blockers of NS3h binding to ssDNA – biochemical, fluorescence polarization, LOPAC1280 library, primary screen (AID 687035; in the data active means inhibition above about 37%). As to conditions: Purified HCV NS3 helicase, Cy5-dT15 ssDNA binding fluorescence polarization; stronger effect = higher value; concentration not given here. In general terms: Polarisation of emitted light reports the rotation of a fluorescent probe.

Test [18] in a line: blockers of cellular phospholipid synthesis – cell-based, LOPAC library, screen 4, primary screen (AID 1347384; call rule not given here). The conditions noted are these: animal cells, phospholipid biosynthesis inhibition screen; at 10 µM.
[19] abbreviates: measured here: epithelial PC-3E GFP cell survival.
Setting [20] is: measured here: mesenchymal TEM4-18 mCherry cell survival.
Where [21] appears, read: MELAS cybrid survival, CellTiter-Glo 48 h, stronger effect = higher value.
[22] abbreviates: Rieske KO mouse fibroblast survival, CellTiter-Glo 72 h.

Values joined by “and” are separate entries in the source; they are usually repeats but may differ in a detail not shown here. Equal values may be shown once. For some assays here: Entries with a potency or affinity are not part of this list. Active and inactive are the calls of the source.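 How the source made its calls, unless noted: active means at least 20% inhibition of 6-phosphogluconate dehydrogenase activity; inactive means the rest.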

Experimental findings from PubChem BioAssay are described below.

Chain of 6-phosphogluconate dehydrogenase, decarboxylating (Homo sapiens) (P52209 whole entry, looked up): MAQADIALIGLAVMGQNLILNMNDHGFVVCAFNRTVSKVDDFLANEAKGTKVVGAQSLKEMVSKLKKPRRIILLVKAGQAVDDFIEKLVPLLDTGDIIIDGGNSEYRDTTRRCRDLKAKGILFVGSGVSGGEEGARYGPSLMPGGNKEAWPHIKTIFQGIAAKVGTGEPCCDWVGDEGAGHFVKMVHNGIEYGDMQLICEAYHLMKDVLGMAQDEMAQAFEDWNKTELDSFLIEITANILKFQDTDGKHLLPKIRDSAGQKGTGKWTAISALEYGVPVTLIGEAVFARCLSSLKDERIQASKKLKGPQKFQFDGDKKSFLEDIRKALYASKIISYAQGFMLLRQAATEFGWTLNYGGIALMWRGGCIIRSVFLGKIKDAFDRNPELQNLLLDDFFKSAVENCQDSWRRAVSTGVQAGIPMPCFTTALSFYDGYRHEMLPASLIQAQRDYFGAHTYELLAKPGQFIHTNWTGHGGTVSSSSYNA
Chain of NAD(+) hydrolase SARM1 (Homo sapiens) (Q6SZW1 whole entry, looked up, the tested form may be a part): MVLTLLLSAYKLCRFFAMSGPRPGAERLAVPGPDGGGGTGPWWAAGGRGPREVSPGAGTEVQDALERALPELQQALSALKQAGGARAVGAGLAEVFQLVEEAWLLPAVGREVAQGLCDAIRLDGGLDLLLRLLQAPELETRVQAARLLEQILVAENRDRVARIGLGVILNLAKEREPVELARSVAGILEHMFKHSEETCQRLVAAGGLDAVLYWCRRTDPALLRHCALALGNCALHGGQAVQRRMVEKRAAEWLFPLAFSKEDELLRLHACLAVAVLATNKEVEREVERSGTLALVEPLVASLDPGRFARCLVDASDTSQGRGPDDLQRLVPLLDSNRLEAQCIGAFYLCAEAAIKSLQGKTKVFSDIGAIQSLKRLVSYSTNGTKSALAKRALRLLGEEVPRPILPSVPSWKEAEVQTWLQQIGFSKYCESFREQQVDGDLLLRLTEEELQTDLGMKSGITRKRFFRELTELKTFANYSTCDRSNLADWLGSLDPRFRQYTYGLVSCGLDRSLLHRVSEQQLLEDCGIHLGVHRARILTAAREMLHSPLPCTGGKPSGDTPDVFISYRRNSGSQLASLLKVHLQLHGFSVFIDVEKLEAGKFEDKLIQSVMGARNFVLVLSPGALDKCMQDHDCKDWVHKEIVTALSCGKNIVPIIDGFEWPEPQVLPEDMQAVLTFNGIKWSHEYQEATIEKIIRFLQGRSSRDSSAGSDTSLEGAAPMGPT
Chain of Mitogen-activated protein kinase 7 (Homo sapiens) (Q13164 whole entry, looked up, the tested form may be a part): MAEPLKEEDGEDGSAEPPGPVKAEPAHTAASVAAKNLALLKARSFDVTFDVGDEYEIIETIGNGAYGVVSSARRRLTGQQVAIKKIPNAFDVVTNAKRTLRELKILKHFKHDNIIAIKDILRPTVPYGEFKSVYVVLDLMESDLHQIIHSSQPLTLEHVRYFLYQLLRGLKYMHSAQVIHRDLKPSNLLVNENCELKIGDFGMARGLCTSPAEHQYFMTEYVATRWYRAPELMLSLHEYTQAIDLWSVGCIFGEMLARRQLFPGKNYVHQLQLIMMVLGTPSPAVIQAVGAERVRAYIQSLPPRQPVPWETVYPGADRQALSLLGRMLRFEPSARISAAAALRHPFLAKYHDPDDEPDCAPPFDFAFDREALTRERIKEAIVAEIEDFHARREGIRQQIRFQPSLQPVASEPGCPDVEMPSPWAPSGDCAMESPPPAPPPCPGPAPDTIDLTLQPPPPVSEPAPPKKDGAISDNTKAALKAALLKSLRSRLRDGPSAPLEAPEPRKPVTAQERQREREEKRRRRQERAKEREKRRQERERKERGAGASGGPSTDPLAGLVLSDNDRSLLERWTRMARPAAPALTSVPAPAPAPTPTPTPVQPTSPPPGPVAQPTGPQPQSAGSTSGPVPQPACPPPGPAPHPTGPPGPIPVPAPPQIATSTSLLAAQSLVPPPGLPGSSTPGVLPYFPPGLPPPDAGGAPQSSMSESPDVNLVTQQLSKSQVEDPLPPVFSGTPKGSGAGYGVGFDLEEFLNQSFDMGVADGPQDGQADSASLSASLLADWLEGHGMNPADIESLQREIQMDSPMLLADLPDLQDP

One may read the inhibition as the change of the read-out against control, counted positive when it falls. With `COc1ccc2c(=O)c(OC)c(-c3ccccc3)oc2c1`, the inhibition in test [1] was 5.12% (inactive). In addition, the red/green cell ratio (normalised) in test [2] was 0.95 (inactive). In addition, the normalised cell number is 1.07 in test [2] (setting [19]) and 1.02 in [2] (setting [20]).

Take `COc1cc(OC)c2c(=O)c(-c3ccccc3)c(C)oc2c1OC`: in test [1], the inhibition was -9.49% (inactive). The red/green cell ratio (normalised) in [2] was 1.02 (inactive). For the same compound, the normalised cell number in test [2] (setting [19]) came out at 1.09; in test [2] (setting [20]) it was 1.11.

Regarding `CCCCCC1C(=O)CCC1CC(=O)OC` (centres undefined), in test [1], the inhibition was 6.35% (inactive). In addition, the red/green cell ratio (normalised) in test [2] is 0.86 (inactive). Further, the normalised cell number was 1.26 in test [2] (setting [19]) and 1.08 in test [2] (setting [20]).

As to `CC(=O)/C(=C\c1ccccc1)CC(=O)O`, the inhibition in test [1] is 3.72% (inactive). In addition, the red/green cell ratio (normalised) in test [2] is 0.99 (inactive). Further, the normalised cell number in test [2] (setting [19]) was determined as 1.18; in test [2] (setting [20]), 1.16.

With `COc1cc2c(cc1OC)C1C(=O)c3c(cc4c(c3O)C=CC(C)(C)O4)OC1CO2` (centres undefined), the inhibition in [1] was 7.64% (inactive). Moreover, the red/green cell ratio (normalised) in test [2] was 0.76 (inactive). Further, the normalised cell number in [2] (setting [19]) was found to be 1.04; in test [2] (setting [20]), 0.79.

`O=C1CC(c2ccccc2)Oc2ccccc21` (centres undefined): in test [1], the inhibition was 1.48% (inactive). The red/green cell ratio (normalised) in test [2] was 0.93 (inactive). The normalised cell number in [2] (setting [19]) worked out at 1.14; in test [2] (setting [20]) it was 1.06.

`COc1ccc(C(=O)c2ccc(O)cc2)c(O)c1O`: in test [1], the inhibition is -5.23% (inactive). Moreover, the red/green cell ratio (normalised) in test [2] was 1.05 (inactive). The normalised cell number in test [2] (setting [19]) came to 0.85; in [2] (setting [20]), 0.89.

As for `C[C@]12CC[C@@H](O)C[C@H]1CCc1ccccc12`, in [1], the inhibition was -3.83% (inactive). Also, the red/green cell ratio (normalised) in test [2] is 1.08 (inactive). The normalised cell number in test [2] (setting [19]) was 1.09; in test [2] (setting [20]), 1.17.

For the compound `CC(C)CCCC(C)[C@H]1CCC2C3CC=C4CC(=O)CC[C@]4(C)C3CC[C@@]21C` (some centres undefined), the inhibition in [1] is 11.7% (inactive). The red/green cell ratio (normalised) in [2] is 0.87 (inactive). Also, the normalised cell number in test [2] (setting [19]) was 1.01; in [2] (setting [20]), 0.88.

Regarding `COc1cc(CNC(=O)CCCC/C=C/C(C)C)ccc1O`, the results for the inhibition in test [3] and in [1] were -19.2% and 18.7% (inactive), respectively. The same compound gave a score in test [4] of 0.57. This compound displayed a rescue above control in test [5] of 10.3. Moreover, the cytochrome c release ratio in test [6] was 1.29. Further, the inhibition of aggregation in [7] turned out to be 71.9%. In addition, in test [8], the glutamate uptake change was -9.59%. In [9], the aggregation suppression score worked out at 0.5. Moreover, the red/green cell ratio (normalised) in test [2] is 0.88 (inactive). In addition, the normalised cell number is 1.14 in test [2] (setting [19]) and 1 in test [2] (setting [20]). In addition, the z-score was -0.437 (inactive) in test [10] (setting [21]); -0.16 in [10] (setting [22]); 0.07 (inactive) and 0.225 (inactive) in test [13]. The remaining NAD in test [11] is 10 nM (inactive). Moreover, the luciferase signal in test [12] is 32 AU (inactive).

What is called viability is a per cent measure of how many cells are alive, often set against a control. For `NCCc1cnc[nH]1`, the inhibition in test [3] is -28.4%; in test [17], -3% (inactive); in [1], 11.6% (inactive). The compound further showed a score in test [4] of 1.16. Moreover, the rescue above control in test [5] is -5.3. In addition, the cytochrome c release ratio in test [6] is 0.91. In addition, the inhibition of aggregation in [7] came out at 51.2%. Further, in [8], the glutamate uptake change was -0.34%. The compound further showed an inclusion score in test [14] of 2. The aggregation suppression score in [9] stood at 1.08. The period change in [15] was 0.14 h (inactive). Besides, the parasite load remaining in test [16] was 99.6% (inactive) and 68.2% (inactive). Also, in test [16], the viability was 74.2% and 99%. Besides, the red/green cell ratio (normalised) in [2] is 1.19 (inactive). For the same compound, the normalised cell number in test [2] (setting [19]) stood at 0.99; in test [2] (setting [20]), 1.18. Also, in [18], the result was inactive. Also, the z-score in test [10] (setting [21]) is 1.03 (inactive) and -0.124 (inactive) and -0.135 (inactive); in test [10] (setting [22]), -0.434 and -0.222 and -0.159; in test [13], 0.205 (inactive) and 0.305 (inactive) and 0.49 (inactive). Moreover, the remaining NAD in [11] is 10 nM (inactive). Further, in test [12], the luciferase signal was 68 AU (inactive).
